The results in this text go back to the supplement of paper PMC8728848.

What all share (experiment): glycan array binding signal (z-score within array); higher = stronger binding
Common to all, as to settings: glycan notation: IUPAC condensed, linker removed

One experiment has as its target Fuc(a1-2)Gal(b1-3)GlcNAc. In a few lines: (§1)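 The binding signal is a Z-score computed within each array. Data were drawn from 3228 arrays in the Consortium for Functional Glycomics database, restricted to those with a known protein sequence. Scores were averaged over arrays of the same protein sequence at different concentrations or buffers, and over linkers, and negative values can be taken as non-binding.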

The target of experiment [1] is Fuc(a1-2)Gal(b1-4)GlcNAc(b1-2)Man(a1-3)[Fuc(a1-2)Gal(b1-4)GlcNAc(b1-2)Man(a1-6)]Man(b1-4)GlcNAc(b1-4)[Fuc(a1-6)]GlcNAc. Summed up: as §1
Experiment [2] deals with Fuc(a1-2)Gal(b1-4)GlcNAc6S. Summed up:
as §1

Experiment [3] concerns the target Fuc(a1-2)Gal(b1-4)[Fuc(a1-3)]GlcNAc(b1-3)Gal(b1-4)[Fuc(a1-3)]GlcNAc(b1-3)Gal(b1-4)[Fuc(a1-3)]GlcNAc. In a few lines:
as §1

The target of experiment [4] is Fuc(a1-2)[Gal(a1-3)]Gal(b1-4)GlcNAc(b1-2)Man(a1-3)[Fuc(a1-2)[Gal(a1-3)]Gal(b1-4)GlcNAc(b1-2)Man(a1-6)]Man(b1-4)GlcNAc(b1-4)[Fuc(a1-6)]GlcNAc. Summed up: as §1
Experiment [5] addresses Fuc(a1-2)[GalNAc(a1-3)]Gal(b1-3)GlcNAc(b1-2)Man(a1-3)[Fuc(a1-2)[GalNAc(a1-3)]Gal(b1-3)GlcNAc(b1-2)Man(a1-6)]Man(b1-4)GlcNAc(b1-4)[Fuc(a1-6)]GlcNAc. In a few lines:
as §1

For experiment [6], the target named is Gal(a1-3)Gal(b1-3)GlcNAc(b1-3)GalNAc. In a few lines: as §1
The target of experiment [7] is Gal(b1-3)GlcNAc(a1-6)Gal(b1-4)GlcNAc. In a few lines: as §1
In experiment [8] the target is Gal(b1-3)GlcNAc(b1-2)[Gal(b1-3)GlcNAc(b1-6)]Man(a1-6)[Gal(b1-3)GlcNAc(b1-2)Man(a1-3)]Man(b1-4)GlcNAc(b1-4)GlcNAc. Summed up:
as §1

In experiment [9] the target is Gal(b1-3)GlcNAc(b1-3)Gal(b1-4)GlcNAc(b1-2)[Gal(b1-3)GlcNAc(b1-3)Gal(b1-4)GlcNAc(b1-6)]Man(a1-6)[Gal(b1-3)GlcNAc(b1-3)Gal(b1-4)GlcNAc(b1-2)Man(a1-3)]Man(b1-4)GlcNAc(b1-4)[Fuc(a1-6)]GlcNAc. In a few lines:
as §1

The target of experiment [10] is Gal(b1-3)GlcNAc(b1-3)Gal(b1-4)GlcNAc(b1-3)Gal(b1-4)GlcNAc(b1-2)[Gal(b1-3)GlcNAc(b1-3)Gal(b1-4)GlcNAc(b1-3)Gal(b1-4)GlcNAc(b1-6)]Man(a1-6)[Gal(b1-3)GlcNAc(b1-3)Gal(b1-4)GlcNAc(b1-3)Gal(b1-4)GlcNAc(b1-2)Man(a1-3)]Man(b1-4)GlcNAc(b1-4)[Fuc(a1-6)]GlcNAc. In a few lines: as §1
Experiment [11] addresses Gal(b1-4)GalNAc(b1-3)[Fuc(a1-2)]Gal(b1-4)GlcNAc. In a few lines: as §1
The target in experiment [12] is Gal(b1-4)GlcNAc(b1-3)Gal(b1-4)GlcNAc(b1-2)Man(a1-3)[Gal(b1-4)GlcNAc(b1-3)Gal(b1-4)GlcNAc(b1-2)Man(a1-6)]Man(b1-4)GlcNAc(b1-4)GlcNAc. In a few lines:
as §1

The target of experiment [13] is Gal(b1-4)GlcNAc(b1-3)Gal(b1-4)GlcNAc(b1-3)Gal(b1-4)GlcNAc(b1-3)Gal(b1-4)GlcNAc(b1-3)Gal(b1-4)GlcNAc(b1-3)Gal(b1-4)GlcNAc(b1-2)Man(a1-3)[Gal(b1-4)GlcNAc(b1-3)Gal(b1-4)GlcNAc(b1-3)Gal(b1-4)GlcNAc(b1-3)Gal(b1-4)GlcNAc(b1-3)Gal(b1-4)GlcNAc(b1-3)Gal(b1-4)GlcNAc(b1-2)Man(a1-6)]Man(b1-4)GlcNAc(b1-4)GlcNAc. Summed up:
as §1

For experiment [14], the target named is Gal(b1-4)GlcNAc(b1-6)[Gal(b1-4)GlcNAc(b1-3)]GalNAc. Summed up: as §1
The target in a further experiment is Gal3S(b1-4)Glc. Summed up:
as §1

The target in the next experiment is Gal6S(b1-4)GlcNAc. Summed up: as §1
Experiment [15] concerns the target GalNAc(b1-4)GlcNAc(b1-2)Man. In a few lines:
as §1

Another experiment concerns the target GalNAc(b1-4)GlcNAc6S. Summed up: as §1
For another experiment, the target named is GalNAc(b1-6)GalNAc. Summed up:
as §1

Experiment [16] deals with GlcNAc(b1-2)Man(a1-3)[GlcNAc(b1-4)][GlcNAc(b1-2)Man(a1-6)]Man(b1-4)GlcNAc(b1-4)[Fuc(a1-6)]GlcNAc. In a few lines: as §1
In experiment [17] the target is GlcNAc(b1-2)[GlcNAc(b1-6)]Man(a1-6)[GlcNAc(b1-2)Man(a1-3)]Man(b1-4)GlcNAc(b1-4)GlcNAc. In a few lines:
as §1

In experiment [18] the target is GlcNAc(b1-3)Gal(b1-4)GlcNAc(b1-3)Gal(b1-4)GlcNAc(b1-2)Man(a1-3)[GlcNAc(b1-3)Gal(b1-4)GlcNAc(b1-3)Gal(b1-4)GlcNAc(b1-2)Man(a1-6)]Man(b1-4)GlcNAc(b1-4)[Fuc(a1-6)]GlcNAc. In a few lines: as §1
Experiment [19] deals with GlcNAc(b1-3)Gal(b1-4)GlcNAc(b1-3)Gal(b1-4)GlcNAc(b1-2)[GlcNAc(b1-3)Gal(b1-4)GlcNAc(b1-3)Gal(b1-4)GlcNAc(b1-6)]Man(a1-6)[GlcNAc(b1-3)Gal(b1-4)GlcNAc(b1-3)Gal(b1-4)GlcNAc(b1-2)Man(a1-3)]Man(b1-4)GlcNAc(b1-4)[Fuc(a1-6)]GlcNAc. In a few lines: as §1
Experiment [20] addresses GlcNAc(b1-3)Gal(b1-4)GlcNAc(b1-3)Gal(b1-4)GlcNAc(b1-3)Gal(b1-4)GlcNAc(b1-2)Man(a1-3)[GlcNAc(b1-3)Gal(b1-4)GlcNAc(b1-3)Gal(b1-4)GlcNAc(b1-3)Gal(b1-4)GlcNAc(b1-2)Man(a1-6)]Man(b1-4)GlcNAc(b1-4)GlcNAc. Summed up:
as §1

In experiment [21] the target is GlcNAc(b1-3)Gal(b1-4)GlcNAc(b1-3)Gal(b1-4)GlcNAc(b1-3)Gal(b1-4)GlcNAc(b1-2)[GlcNAc(b1-3)Gal(b1-4)GlcNAc(b1-3)Gal(b1-4)GlcNAc(b1-3)Gal(b1-4)GlcNAc(b1-6)]Man(a1-6)[GlcNAc(b1-3)Gal(b1-4)GlcNAc(b1-3)Gal(b1-4)GlcNAc(b1-3)Gal(b1-4)GlcNAc(b1-2)Man(a1-3)]Man(b1-4)GlcNAc(b1-4)[Fuc(a1-6)]GlcNAc. Summed up: as §1
The target of experiment [22] is GlcNAc(b1-3)Gal(b1-4)GlcNAc(b1-3)Gal(b1-4)GlcNAc(b1-3)Gal(b1-4)GlcNAc(b1-3)Gal(b1-4)GlcNAc(b1-2)[GlcNAc(b1-3)Gal(b1-4)GlcNAc(b1-3)Gal(b1-4)GlcNAc(b1-3)Gal(b1-4)GlcNAc(b1-3)Gal(b1-4)GlcNAc(b1-6)]Man(a1-6)[GlcNAc(b1-3)Gal(b1-4)GlcNAc(b1-3)Gal(b1-4)GlcNAc(b1-3)Gal(b1-4)GlcNAc(b1-3)Gal(b1-4)GlcNAc(b1-2)Man(a1-3)]Man(b1-4)GlcNAc(b1-4)[Fuc(a1-6)]GlcNAc. Summed up: as §1
In experiment [23] the target is GlcNAc(b1-3)Gal(b1-4)GlcNAc(b1-3)Gal(b1-4)GlcNAc(b1-3)GalNAc. In a few lines:
as §1

Experiment [24] has as its target GlcNAc(b1-3)Gal(b1-4)GlcNAc(b1-6)[GlcNAc(b1-3)Gal(b1-3)]GalNAc. In a few lines: as §1
The target of experiment [25] is GlcNAc(b1-4)GlcNAc(b1-4)GlcNAc(b1-4)GlcNAc(b1-4)GlcNAc. Summed up: as §1
For experiment [26], the target named is Neu5Ac(a2-3)Gal(b1-4)[Fuc(a1-3)]GlcNAc6S. Summed up: as §1
For experiment [27], the target named is Neu5Ac(a2-6)Gal(b1-4)GlcNAc(b1-3)Gal(b1-4)GlcNAc(b1-3)Gal(b1-4)GlcNAc(b1-2)Man(a1-3)[Neu5Ac(a2-6)Gal(b1-4)GlcNAc(b1-3)Gal(b1-4)GlcNAc(b1-3)Gal(b1-4)GlcNAc(b1-2)Man(a1-6)]GalNAc. Summed up: as §1
The target of experiment [28] is Neu5Ac(a2-8)Neu5Ac(a2-3)Gal(b1-3)GalNAc(b1-4)[Neu5Ac(a2-8)Neu5Ac(a2-3)]Gal(b1-4)Glc. In a few lines: as §1
Experiment [29] has as its target Neu5Gc(a2-8)Neu5Gc(a2-6)Gal(b1-4)GlcNAc. In a few lines: as §1

Only a selection was taken, and the strongest signals are over-represented in it overall.

B1: Pwp4 (Candida glabrata) (protein)
chain: MGSSHHHHHHSSGLVPRGSHMASVGNPITVSNVCSFPKNWHRTAGFRALTARLGIGIQSDSYKELLNYPGTFQLTTQQSSTTKPNFQISGLVGNIYGLTIVPSYLLVELTGYFVPPVSGEYTFSLEGSDDAAIIFIANPSTFKCGHVEDWPTAYDNDVTVTESIHATRTIYMIEGVAYPIRIAYYNGLSLGKLQASFTDPEGVKRVDWNGYIWRYDSCDTCSYV
On to B1, for which the “glycan array binding signal (z-score)” value is -0.913 in the experiment with Fuc(a1-2)Gal(b1-3)GlcNAc; 0.039 in experiment [1]; -0.4 in [2]; 1.61 in experiment [3]; -0.415 in [4]; -0.763 in [5]. The “glycan array binding signal (z-score)” value is -0.55 in [6]; 2.97 in [7]; -0.162 in [8]; 5.18 in [9]; 2.9 in experiment [10]; -0.019 in experiment [11]. Further, the “glycan array binding signal (z-score)” value in experiment [12] is 0.09; in experiment [13] it was 3.83; in experiment [14], 0.033; in the experiment with Gal3S(b1-4)Glc it was -0.366; with Gal6S(b1-4)GlcNAc, -0.68; in experiment [15], -0.392. Besides, the “glycan array binding signal (z-score)” value in the experiment with GalNAc(b1-4)GlcNAc6S was -0.423; with GalNAc(b1-6)GalNAc it was -0.402; in experiment [16], -1; in experiment [17], 7.51; in experiment [18] it was 1.26; in experiment [19], 4.62. Besides, the “glycan array binding signal (z-score)” value was 1.16 in experiment [20]; 5.36 in [21]; 4.3 in [22]; -0.617 in [23]; -0.359 in [24]; -0.442 in experiment [25].

B2: HA-61200 (Pseudomonas aeruginosa), Q02SP8_PSEAB (protein)
chain: MNKCYALVWNVSQGCWNVVSEGSRRRGKPAGAKAAIASVLALLGATALAPAYALPSGGTVVGGSANGEIHLSGGNSLSVNQKVDKLIANWDSFSVAAGERVIFNQPSSSSIALNRVIGTKASDIQGRIDANGQVFLVNPNGVLFGRGAQVNVGGLVASTLDITDAEFNGNSSRYRFTGPSTNGVLNHGGAITAAEGGSIALLGAQVDNRGTVLAQMGGVGLGAGSDLTLNFDGNKLLDIRVDAGVANALASNGGLLKADGGRVLMAARTANALLNTVVNSQGAIEARSLRGKNGRIVLDG
In the case of B2, the “glycan array binding signal (z-score)” value in [26] is -0.953; in experiment [27] it was 4.49; in experiment [28] it was -0.215; in experiment [29], -0.263.
